Assay results taken from PubChem BioAssay AID2314 (National Center for Advancing Translational Sciences (NCATS), 2010).
Where “and” joins values, the source holds several entries; their conditions need not be identical. Identical values can stand only once. Out of some 300,000 compounds screened, about 37,000 (12%) were called active. Many of the other results were omitted from the sample, so actives are more common in it than they were. A number with no mark means an inactive call. Rule as the data show it: active = max response mostly above about 13% (no sharp cut-off); inactive = mostly below about 14%.

assay: Cycloheximide Counterscreen for Small Molecule Inhibitors of Shiga Toxin; conditions: cell reporter, cycloheximide protein synthesis inhibition counterscreen; hits give high values; also: read at 38.3 µM for the half of the compounds with a filed dose; 0% is about no effect

Compound | max response
Cc1cc(Nc2ccc(C(=O)N3CCCCC3)cc2)c2cccc(C)c2n1 | -1.19%
CC(C)(C)c1nnc(NC(=O)C2c3ccccc3Oc3ccccc32)s1 | -2.51%
O=C(Nc1cccc(F)c1)c1coc(=O)c(Br)c1 | 22.1% (active)
CN(C)CCCNC(=S)N1CCC(c2nc3ccccc3[nH]2)CC1 | -2.52%
CN(c1ccc(OCC(=O)O)cc1)S(=O)(=O)c1ccc2ccccc2c1 | -2.07%
CCN(CC)CCCNC(=O)CCn1nc(-c2ccc(Cl)cc2)ccc1=O | -2.58%
COc1ccc2oc(=O)c(C(=O)NCc3ccccn3)cc2c1 | 30.2% (active)
Cc1cccc(N2C(=O)C3C(c4ccccc4)OC4(C(=O)c5ccccc5C4=O)C3C2=O)c1 (stereo not drawn) | 7.54%
Cc1cccc(COc2ccccc2/C=N/Nc2ccc([N+](=O)[O-])cc2)c1 | -0.989%
COc1ccc(CCCc2nnc(SCc3nc4ccccc4c(=O)[nH]3)n2C)cc1 | 1.63%
CCCC(=O)Nc1ccc2c(c1)nc(CCNC(=O)c1ccco1)n2C | -0.909%
Cc1cc(C)c(S(=O)(=O)NCC2CCC(C(=O)NCc3ccc4c(c3)OCO4)CC2)c(C)c1 (stereo not drawn) | -0.416%
CC(NC(=O)Nc1ccc2c(c1)OCO2)c1ccncc1 (stereo not drawn) | 11.1%
O=C(NC1CCN(Cc2ccccc2)CC1)c1ccc(Oc2cc(Cl)cc(Cl)c2)o1 | -0.55%
Oc1ccc(/C=N/Nc2nc(-c3ccccc3F)nc3ccccc23)c(O)c1 | 15.1% (active)
Cc1cccc(Cn2cnc3c(N)c(C)c(C)cc32)c1 | -6.87%
CC(=O)NCC(=O)N(C)C(C(=O)Nc1ccc2c(c1)OCCO2)c1ccccc1 (stereo not drawn) | -1.79%
O=CN1CCN(C(=O)c2ccc3c(c2)OCO3)CC1 | 16.1%
O=C(N/N=C/c1ccccn1)c1ccc(S(=O)(=O)N2CCCCCC2)cc1 | 73.8% (active)
COc1ccc(-n2c(-c3ccc(OC)c(OC)c3)n[nH]c2=S)cc1 | -1.61%
O=C(O)CCC(=O)Nc1ccc(OCC2CCCO2)cc1 (stereo not drawn) | -3.29%

Compound | max response
O=C(C1=C(O)C(=O)N(c2ncccn2)C1c1cccs1)c1ccco1 (stereo not drawn) | 0.951%
O=C(Nc1nnc(C2COc3ccccc3O2)o1)c1ccc(F)cc1 (stereo not drawn) | 1.61%
O=C(O)CCC(=O)N(Cc1ccco1)c1nc(-c2ccccc2)cs1 | -1.24%
CCOc1ccc2[nH]c(=O)c(CN(CCCO)S(=O)(=O)c3ccc(F)cc3)cc2c1 | -6.67%
CCCCNC(=O)N(O)C1N(/N=C/c2ccccc2O)C(=S)SC1(C)C (stereo not drawn) | 40.5% (active)
CCOC(=O)C1=C(c2ccccc2)NC(=S)NC1c1ccc(Cl)cc1 (stereo not drawn) | 1.29%
COc1ccc(-n2c(=O)[nH]c3cc(C(=O)NCCc4ccc(OC)c(OC)c4)ccc3c2=O)c(OC)c1 | 0.206%
CC(=O)c1c(C)n(-c2ccc(C)cc2)c2ccc(O)cc12 | -2.22%
CCC1CCCCN1C(=O)CSc1nc(C)cc(C)n1 (stereo not drawn) | 0.953%
CCOC(=O)c1ccc(NC(=O)Cn2cnc3cc(C)c(C)cc32)cc1 | 6.04%
COc1ccccc1NC(=O)N1CCCC1C(=O)NCc1cccs1 (stereo not drawn) | 4.62%
Cc1ccc(-c2noc(CCC(=O)Nc3ccccc3N3CCN(C)CC3)n2)cc1 | 3.85%
Cc1ccccc1C(=O)OC1OC(=O)C(Cl)=C1Nc1ccccc1 (stereo not drawn) | 0.412%
Cc1cc(=O)[nH]c(SCc2cccc(F)c2)n1 | 0.752%
COC(=O)c1ccc(COC(=O)c2cnc(Cl)c(Cl)c2)cc1 | 34.6% (active)
CN1CCN(CC(=O)Nc2cccc([N+](=O)[O-])c2)CC1 | 1.18%
CCCCCCC(=O)Nc1nc(C)c(-c2csc(Nc3cccc(OC)c3)n2)s1 | -1.06%
Cc1nn(C)cc1CNC(=O)Nc1ccc(Cl)cc1 | 21.8% (active)
CCCCCCCCCCCCC(NC(C)=O)(C(=O)OCC)C(=O)OCC | -2.57%
Cc1cc(=O)oc2c1ccc1ccccc12 | 0.801%
Cc1ccc(-c2ccc(/C=C(\C#N)C(N)=S)o2)c([N+](=O)[O-])c1 | 16% (active)

Compound | max response
S=C(Nc1ccc(Cl)cc1Cl)N1CCCC1 | 60.1% (active)
CN1CCN(c2ncc3c(n2)CC(c2ccccc2F)CC3=O)CC1 (stereo not drawn) | -2.88%
CC(C)[C@H](NC(=O)N1c2ccccc2NC(=O)[C@@H]1C(C)C)C(=O)N[C@H](C(=O)O)c1ccccc1 | 5.5%
CC(NC(=O)c1ccco1)C(=O)Nc1nc(-c2ccccn2)cs1 (stereo not drawn) | -2.97%
O=C(O)CC(CC(=O)N1CCOCC1)c1ccccc1 (stereo not drawn) | -2.32%
Cc1cccc(OCC(=O)Nc2ccccc2F)c1 | 44.1% (active)
N#C/C(=C1\CCCN1)c1nc(-c2ccccc2)cs1 | 23% (active)
Cc1ccc(N=Nc2c(C)[nH]n(-c3ccccc3)c2=O)cc1 | 7.15%
C#C[C@]1(O)CC[C@H]2[C@@H]3CCC4=CC(=O)CC[C@@H]4[C@H]3CC[C@@]21CC | -12.5% and -2.99% and -5.94%
O=C(NCc1cc(F)cc(C(F)(F)F)c1)C1CCC(=O)N(C2CCCC2)C1 (stereo not drawn) | 25.3%
NS(=O)(=O)c1cccnc1Nc1cccc(Cl)c1 | 5.31%
Cc1ccc(CSCC2Nc3ccc(C(=O)N4CCN(c5ccc(F)cc5)CC4)cc3NC2=O)cc1 (stereo not drawn) | -5.97%
COC(=O)C1(C)NC(c2ccc(C)cc2)C2C(=O)N(c3ccc(F)cc3)C(=O)C21 (stereo not drawn) | 1.36%
COc1ccc(NC(=O)CCCC2CCCCC2)c(OC)c1 | 31.1% (active)
COc1cccc(CC(=O)Nc2ccc(-c3csc(C)n3)cc2)c1 | 15.4%
CN(C)/N=C/c1cc(Cl)cc([N+](=O)[O-])c1O | -1.13%
CC(C)CCOc1ccc(C(=O)C[N+]2(C)CCOCC2)cc1 | -6.71%
Cc1cc(C)nc(NC(=O)/C=C/c2ccc(Cl)cc2)n1 | 17.8% (active)
COc1ccc(-c2csc(NC(=O)COC(=O)Cc3ccc(Cl)cc3Cl)n2)cc1 | 45.1% (active)
CC(Sc1cccc[n+]1[O-])C(=O)Nc1cccc(S(=O)(=O)N2CCOCC2)c1 (stereo not drawn) | -2.05%
COc1ccc(C(CNCC(=O)Nc2ccccc2F)N(C)C)cc1 (stereo not drawn) | -2.53%
